# Bioassay records deposited in PubChem BioAssay by National Center for Advancing Translational Sciences (NCATS).
# Rab9 prom act = qHTS Assay for Rab9 Promoter Activators | Potency, µM (series often up to 9.22 µM), without a hit: at the highest dose activation, negative = inhibition, usual class: activators | Huh7 Rab9 promoter-luciferase reporter, luminescence, 24 h | hit rate 2.8% among 320,000; note: % of control where 0% means no effect; nearly all actives have a fitted effect of over 60% in size
#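 Promoter activation is measured as luciferase luminescence in Huh7 cells stably transfected with a Rab9 promoter–luciferase construct, following 24 h compound exposure at 37 °C and 10 min reagent incubation at ambient temperature.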
# ELG1 DNA repair = qHTS screen for small molecules that inhibit ELG1-dependent DNA repair in human embryonic kidney (HEK293T) cells expressing luciferase-tagged ELG1. HEK293T ELG1-luciferase reporter, luminescence, 16 h; DNA damage induced by 5-fluorouridine. Potency, µM (top dose mostly 46.1 µM), inactives show at the highest dose activity change, negative = inhibition, hits mostly inhibitors. hit rate 2.3% among 330,000. AID 504467, 2011; note: % is set by controls: 0 for no effect and ±100 for the full control effect; nearly all actives have a fitted effect of over 55% in size
#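 Cells (2,000 per well) received 5-fluorouridine plus test compound or DMSO and were incubated 16 hr at 37 °C, 5% CO2. Luciferase activity was read by luminescence 30 min after ONE-Glo addition; signal suppression marked inhibition of damage-induced ELG1 function.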
# ELG1 genotox = qHTS screen for small molecules that induce genotoxicity in human embryonic kidney (HEK293T) cells expressing luciferase-tagged ELG1; HEK293T ELG1-luciferase reporter, luminescence, 16 h; AID 504466, 2011; hit rate 1.3% among 330,000; Potency, µM (highest dose often 46 µM), for inactives: top-dose activity change, positive = activation, usual class: activators; note: % of control where 0% means no effect; nearly all actives have a fitted effect of over 60% in size
#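 HEK293T cells expressing luciferase-tagged ELG1 were treated with compound or DMSO for 16 hr at 37°C. Luciferase activity was then read after 30 min with ONE-Glo at room temperature; rising signal flags genetic stress.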
# FLuc counter = qHTS profiling assay for firefly luciferase inhibitor/activator using purifed enzyme and Km concentrations of substrates (counterscreen for miR-21 project) | Potency, µM (highest dose often 57.5 µM), inactives show at the highest dose activity change, negative = inhibition, hits mostly inhibitors | AID 588342, 2011 | Luciferin 4-monooxygenase (Photinus pyralis), P08659 | hit rate 6.9% among 360,000 | purified FLuc, Km substrates, luminescence inhibition;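 note: plate controls were vehicle for no effect and reference inhibitor for full effect; nearly all actives have a fitted effect of over 55% in size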
# Target sequence (P08659 whole entry, looked up): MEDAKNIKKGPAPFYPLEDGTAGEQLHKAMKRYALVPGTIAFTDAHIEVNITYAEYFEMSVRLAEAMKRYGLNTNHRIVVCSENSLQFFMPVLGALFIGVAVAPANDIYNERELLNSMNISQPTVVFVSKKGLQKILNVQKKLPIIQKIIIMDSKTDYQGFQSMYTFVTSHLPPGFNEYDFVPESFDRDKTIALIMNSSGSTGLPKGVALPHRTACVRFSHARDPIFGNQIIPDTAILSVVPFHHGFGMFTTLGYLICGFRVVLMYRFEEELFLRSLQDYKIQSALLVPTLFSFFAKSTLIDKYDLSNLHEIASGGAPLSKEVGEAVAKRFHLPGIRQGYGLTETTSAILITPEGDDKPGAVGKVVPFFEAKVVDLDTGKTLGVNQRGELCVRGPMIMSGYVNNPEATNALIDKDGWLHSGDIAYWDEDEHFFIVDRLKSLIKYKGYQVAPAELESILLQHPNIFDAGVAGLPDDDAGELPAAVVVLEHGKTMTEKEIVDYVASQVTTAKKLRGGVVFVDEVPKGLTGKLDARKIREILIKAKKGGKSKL
#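 Purified P. pyralis luciferase, 10 nM final, with Km-level 10 uM D-luciferin and 10 uM ATP in 50 mM Tris acetate pH 7.5, 10 mM Mg acetate, 0.01% Tween-20, 0.05% BSA; 6-point qHTS titration about 60 µM downward; luminescence read.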
# NPC1 promoter act = qHTS Assay for NPC1 Promoter Activators; Potency, µM (series often up to 9.22 µM), for the others: at the highest dose activation, hits mostly activators; Huh7 NPC1 promoter luciferase reporter, 24 h; hit rate 2.4% among 320,000; AID 485313, 2010; note: % of control where 0% means no effect; nearly all actives have a fitted effect of over 60% in size
#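 Quantitative HTS used a cell-based reporter: Huh7 cells stably bearing the NPC1 promoter upstream of luciferase were treated with compounds for 24 h, and promoter activation was read as luminescence.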
# SMN2 splice enh = qHTS Assay for Enhancers of SMN2 Splice Variant Expression; Potency, µM (titrated, usually from 46.1 µM), for inactives: top-dose activity change, positive = activation, hits mostly activators; HEK293 SMN2-luciferase splicing reporter, luminescence, 30-36 h; hit rate 2.8% among 210,000; note: % of control where 0% means no effect; nearly all actives have a fitted effect of over 55% in size
#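 HEK293 cells carry an SMN2 minigene-luciferase reporter in which exon 7 inclusion puts luciferase in frame. Cells were seeded at 2000 cells/well, attached for 10-12 hours, then exposed to compounds for 30-36 hours at 37C before ONE-Glo luminescence.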
# Starred values were filed as active, the others as inactive; u = inconclusive; x = not tested or not shown. Compounds with a hit are over-represented: about 9.2% of the library has one in this group of screens. Calls come from the whole dose curve; as a rule, active = well fitted curve in the direction sought with a large enough effect; inconclusive = small, poorly fitted or top-dose-only effect, or another doubt; inactive = no such curve, though single readings can be large; an effect the other way counts as inactive or inconclusive. Potency is the fitted concentration of half-maximal effect.
SMILES,Rab9 prom act,ELG1 DNA repair,ELG1 genotox,FLuc counter,NPC1 promoter act,SMN2 splice enh
Cc1ccc(OCc2ccc(Br)cc2)c([N+](=O)[O-])n1,1µM*,u,7.3µM*,5.4µM*,2.2µM*,10µM*
CCCCCn1cnc2sc(CC)cc2c1=O,2.8µM*,u,u,24µM*,u,13µM*
CN(CC(=O)Nc1ccccc1Cl)C(=O)COC(=O)/C=C/c1cccc(C(F)(F)F)c1,-2%,-1%,2%,4%,1%,x
COc1cc(OC)cc(C(=O)N[C@H](C(=O)Nc2cc(C)cc(C)c2)C(C)C)c1,5%,-12%,-2%,-1%,-2%,x
CC(=O)Nc1ccc2nc(NC(=O)c3ccco3)sc2c1,2µM*,u,u,11µM*,1.4µM*,x
O=C1CCc2cc(NS(=O)(=O)c3ccc([N+](=O)[O-])cc3)cc3c2N1CCC3,3%,18%,1%,1%,-3%,x
Cc1ccc(-c2nc(N)nc(N)n2)c(C)c1,1%,6%,4%,1%,2%,x
CN(C)c1ccc(/C=N/NC(=O)c2ccccn2)cc1,0.13µM*,u,1.2µM*,1.7µM*,0.5µM*,x
COc1ccc(C(CNC(=O)c2cc3ccccc3o2)N2CCCC2)cc1 (configuration not stated),0%,0%,2%,-12%,1%,x
CN1CCN(c2ccc(Cl)cc2NC(=O)CCN2C(=O)c3ccccc3C2=O)CC1,1%,21%,-10%,3%,0%,3%
Cc1ccc2nc(-c3ccc(C)o3)c(Nc3ccc4c(c3)OCCO4)n2c1,x,x,x,21µM*,x,8.9µM*
COc1ccc(CNC(=O)Nc2cccc(C)c2)cc1,4µM*,u,u,u,3.2µM*,20%
O=C(NCc1ccco1)c1ccc2c(=O)n(CC3CCCO3)c(=S)[nH]c2c1 (configuration not stated),-6%,13µM*,-5%,0%,-3%,-19%
COc1ccccc1NC(=O)Nc1ccc(C)cn1,7%,u,6%,u,21%,x
O=C(O)C[C@H](NC(=O)CP(=O)(O)O)C(=O)O.[NH-][C@@H]1CCCC[C@@H]1[NH-].[Pt],x,x,x,x,x,2.5µM*
Cc1[nH]nc2cn[nH]c12,-1%,13µM*,-15%,0%,8%,6%
COc1ccc(N2CCN(C(CNC(=O)C(=O)NCc3ccc4c(c3)OCO4)c3ccco3)CC2)cc1 (configuration not stated),-12%,7.3µM*,-4%,1%,-15%,-64%
N=C1SC(CC(=O)Nc2ccccc2[N+](=O)[O-])C(=O)N1c1ccccc1 (configuration not stated),3%,-18%,-3%,-11%,-4%,x
O=C(O)c1cc(C(=O)O)cc(-c2ccc(/C=c3/sc4nc5ccccc5n4c3=O)o2)c1,-2%,0%,5%,u,-5%,6%
Cc1cc(C)c(NC(=O)c2ccoc2C)c(C)c1,-6%,-3%,-2%,-2%,0%,-1%
COc1ccc([N+](=O)[O-])cc1NC(=O)CCS(=O)(=O)c1ccc(Br)cc1,1%,-8%,-4%,-3%,-1%,x
Cc1cc(N/N=C/c2ccc(O)cc2O)c2ccccc2n1,0%,27%,5%,1%,9%,x
COc1ccc(NC(=O)c2sc3nc(C)nc(N4CCOCC4)c3c2C)c(OC)c1,-1%,8%,-9%,-1%,-3%,-30%
Cc1cccc(-n2cc(CNCCc3nc(C)cc(C)n3)c(-c3cccc(F)c3)n2)c1,-5%,23µM*,-6%,15µM*,-7%,x
